# KDM5B inhibitor: Primary screen for KDM5B Histone Demethylases FDH-coupled qHTS; KDM5B demethylase, FDH-coupled NADH fluorescence (FDH is formaldehyde dehydrogenase); Lysine-specific demethylase 5B (Homo sapiens), Q9UGL1; 2.6% of 220,000 active; Potency, µM (titrated, usually from 57.7 µM), actives largely listed as inhibitors; AID 1347165, 2019; active means well fitted inhibition curve with a large enough effect; further: 0% is about no effect; nearly all actives have a fitted effect of over 70% in size
#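 Measured: NADH fluorescence change, 30 min, RT. System: KDM5BΔAP 200 nM final, H3K4me3 peptide, α-KG, Fe(II), ascorbate, NAD⁺ plus FDH, pH 7.5 HEPES. Compounds: titrated, 10 min pre-incubation with enzyme.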
# The depositor's hits bear a star; i = inactive; ! = not confirmed by another sample. This excerpt belongs to a sample that is enriched for hits. Potency means the concentration at half of the fitted maximal effect.
SMILES,KDM5B inhibitor
CC1(C)[C@H]2CC[C@@H](CNC(=O)c3cccc4[nH]ccc34)[C@@H]1C2,32µM*
COc1cccc(C(=O)N[C@@H]2CN(Cc3cccnc3)C[C@H]2CN(C)C)c1,i
COCCNc1ncccc1-c1noc([C@@H]2CCCN2Cc2cc(OC)c(OC)c(OC)c2)n1,32µM*
COCCC(=O)N[C@H]1CC[C@]2(C)CCC([C@H](C)C(=O)NCCc3ccc(OC)c(OC)c3)[C@H](O)[C@H]2[C@@H]1C (some centres undefined),i
COc1ccc(-c2cnc3[nH]cc(CC(=O)NCCc4ccccn4)c3c2)cc1,35µM*
O=C(Nc1ccccc1)c1cnc2c(c1)N([S+](=O)([O-])c1cccnc1)CCC2,i
Cc1ccccc1OCC(=O)OC1CCN(C)CC1,i
CSCC(=O)N[C@H]1CCN2C(=O)c3cc(-c4ccc(Cl)cc4)ccc3NC(=O)[C@H]12,28µM*
CN(C)c1ccc(C(=O)NC2CCCN(c3cc(-c4ccccc4)[nH]n3)C2)cc1 (centres undefined),i
O=C(NCCC(c1ccccc1)c1ccco1)c1cccs1 (centres undefined),i
COc1ccc(-c2cc(C(=O)N3CCOC(C)C3)c3ccccc3n2)cc1OC (centres undefined),i
COc1cccc(-c2cc3c(=O)n(CC(O)c4ccccc4)ccn3n2)c1 (centres undefined),28µM*
C=CCO[C@@H]1C[C@H]2C(=O)Nc3ccc(-c4ccccc4)cc3C(=O)N2C1,i
CN1CCN(C(=O)C(C)(C)Oc2nn(CC3CC3)c3ccc(CN4CCCC4)cc23)CC1,35µM*
COc1ccc(CCn2c(=O)c3ccccc3n(CC(=O)Nc3cccc(C)c3)c2=O)cc1OC,i
Cc1nc2scc(CC(=O)N3CCCC3)n2c(=O)c1-c1cc(C)n(-c2ccc(C(C)C)cc2)n1,25µM*
O=S(=O)(c1ccccc1)N1CCCC(c2nnnn2-c2ccccc2)C1 (centres undefined),i
CCN(CC)C(=O)[C@@H]1CCC[C@@H](NC(=O)c2ccc(C#N)cc2)CN(C)C(=O)C1,i
Cc1ccc([N+](=O)[O-])cc1S(=O)(=O)NC(c1ccccc1)c1cccs1 (centres undefined),i
CC(C)CNC(=O)C(NC(=O)c1ccccc1Cl)C1CCN(C(=O)c2cccc(F)c2)CC1 (centres undefined),i
Cc1ccsc1C(=O)NC1CCSC1=O (centres undefined),i
CN(Cc1cccnc1)c1nc2c(c(=O)[nH]1)CCN(Cc1ccncc1)CC2,i
O=C(Nc1cccc(F)c1)c1ccc2c(c1)OCCO2,i
O=C(NC1CCN(c2cc(-c3cccs3)[nH]n2)CC1)c1ccc(Cl)cc1,i
COc1ccc(Cl)cc1Nc1nc(N)nc(CN2CCN(Cc3ccc4c(c3)OCO4)CC2)n1,i
SMILES,KDM5B inhibitor
COc1ccc(NC(=O)c2cc3c(N4CCSCC4)nc(C)cn3n2)cc1OC,28µM*
CN1CCN(c2nc3ccccc3nc2C(=O)Nc2ccc(OC(F)(F)F)cc2)CC1,i
COc1ccc(CC(=O)N2[C@@H]3CC[C@H]2CC(NC(=O)c2cnc(C)cn2)C3)cc1 (some centres undefined),i
Cc1ccc(-c2csc(N)c2C#N)cc1,i
CN(Cc1nc2scc(-c3ccc(F)cc3)c2c(=O)[nH]1)Cc1cccs1,i
CCOc1ccc(C(=O)Cn2cnc3c2c(=O)n(C)c(=O)n3C)cc1,i
O=C(CCc1ccccc1)NC1CCN(c2ccccc2S(=O)(=O)C(F)(F)F)CC1,i
Cc1c(C(=O)N2CCCC2)c(S(=O)(=O)NCCc2ccc(Cl)cc2)c(C)n1C,i
COc1ccc(/C=N/OCc2cc(Cl)c3c(c2)OCO3)cc1OC,i
COCC1CN(C)CC12CCN(Cc1ccc(Cl)c(F)c1)CC2 (centres undefined),i
O=C(c1cnc2c(O)cccn2c1=O)N1CCC2(CC1)OCCCC2O (centres undefined),32µM*
O=C(N[C@H]1CO[C@H]2[C@@H]1OC[C@@H]2Nc1nccc(C2CCCC2)n1)c1ccccc1,i
Nc1c(-c2nc(-c3ccc4c(c3)OCO4)cs2)c2ccccn2c1C(=O)c1ccc(Cl)cc1,i
COc1ccc(C2=NN(CC(=O)NCc3ccccc3Cl)C(=O)CC2)cc1,i
COc1cc(NC(=O)CN2CCCN(Cc3cccc(F)c3)S2(=O)=O)cc(OC)c1,i
O=C(CCc1ncc(-c2ccc(F)cc2F)o1)N1CCN(S(=O)(=O)c2cccc(Cl)c2)CC1,i
N#Cc1cccc(NC(=O)N[C@H]2CO[C@H]3[C@@H]2OC[C@@H]3Nc2nccc(-c3cccs3)n2)c1,i
CCN(CC)C(=O)Oc1nnc(SC(C)C)n1-c1ccc(Cl)cc1,i
COc1cccc(C(=O)NC2CCN(c3cc(C(F)(F)F)ncn3)CC2)c1,i
Cc1ccc(S(=O)(=O)N(Cc2cc3ccc(C)cc3[nH]c2=O)CC2CCCO2)cc1 (centres undefined),i
O=C(Nc1ccccc1C(F)(F)F)Nc1c[nH]c(=O)[nH]c1=O,i
CCSc1ncc(CN2CCN(c3ccc4nccn4n3)CC2)cn1,28µM*
COc1cc(C#N)ccc1OCc1ccc(F)cc1Cl,i
CCOC(=O)C1(Cc2ccc(F)cc2F)CCCN(C(=O)c2cccnc2SC)C1 (centres undefined),i
O=C(NCc1ccc(C(F)(F)F)cc1)c1nc2sccn2c1Br,i
SMILES,KDM5B inhibitor
O=C(CN1C(=O)NC2(CCOCC2)C1=O)NCCc1ccc(Cl)cc1,i
Cc1nc(-c2ccc(OC3CCN(C(=O)Nc4ccccc4)C3)cc2)no1 (centres undefined),i
COc1ccc(CNC(=O)c2nccnc2N)cc1OC,i
O=C(Nc1cccc(C(F)(F)F)c1)N[C@H]1CO[C@H]2[C@@H]1OC[C@@H]2Nc1nccc(-c2ccc(-c3ccccc3)cc2)n1,i
COCc1nc2nc(-c3ccccc3)c(-c3ccc(O)c(F)c3)cc2n1C,i
Cc1occc1C(=O)N/N=C/c1ccc2c(c1)OCO2,i
O=C(c1ccccc1)N1CCC2(C1)C(=NC1CCCCC1)NC(=O)N2c1cccnc1 (centres undefined),i
O=C(NCC1CCOCC1)Nc1cccc(F)c1,i
O=C(c1nc(-c2cccc(C(F)(F)F)c2)c2cnccn12)N1CCN(c2ncccn2)CC1,28µM*
Cc1c(CCC(=O)N2CCN(Cc3ccccc3)CC2)c(=O)oc2cc(O)ccc12,i
CC(C)c1nc(CCN(C)C(=O)C(c2cccnc2)N2CCOCC2)no1 (centres undefined),i
O=Cc1cn[nH]c1-c1cccnc1,i
CCc1cc(=O)oc2c(C)c(OCC(=O)NCc3ccccn3)ccc12,i
CC(C)NC(=O)Cn1ccn2nc(-c3ccc(F)cc3)c(CO)c2c1=O,i
CCCCNC(=O)N[C@H](Cc1ccccc1)C(=O)O,i
O=c1[nH]c(C2CCCN(Cc3ccc(-c4ccccc4)cc3)C2)nc2ccc(F)cc12 (centres undefined),i
CC(=O)NC12CC3CC(C1)CC(C(=O)Oc1ccc(-c4ccc(C#N)cc4)cc1)(C3)C2,i
NC1CCCN(Cc2cccc(OCCCn3ccnc3)c2)C1 (centres undefined),i
O=C(N[C@H]1CCN2C(=O)c3cc(-c4ccc(Cl)cc4)ccc3NC(=O)[C@H]12)c1cnccn1,i
CN1CCC2(C1)CN(Cc1ccccc1)c1ccc(C(=O)NCc3cccs3)cc12 (centres undefined),35µM*
CCC(=O)N1CCc2c(sc3ncnc(NCc4ccccn4)c23)C1,28µM*
CCC(CC)CN1CC2(CCN(C(=O)c3cn4cccnc4n3)CC2)OC1=O,32µM*
CCOc1ccc2nc(Nc3ncc4c(n3)CC(C)(C)CC4=O)nc(C)c2c1,i

# Assay outcomes as filed in PubChem BioAssay.
